Bioassay records deposited in PubChem by several laboratories.
Only some compounds are listed: those with a hit (about 4.2% of all), similar ones and a draw of the others.
GDH-TPI counter-1 – GDH-TPI coupling enzyme inhibitors, primary screen, artefact control for M. tuberculosis FBA inhibitor project, biochemical, absorbance, full deck. inhibition, % at 4.8 µM. AID 588335, 2011. GDH-TPI coupled enzyme counterscreen, NADH absorbance. hit rate 1.2% among 360,000
RecA intein inh – Mtb RecA intein splicing inhibitors, primary screen, biochemical, fluorescence, HTS. inhibition, % (concentration not given with the values). cell-free RecA intein splicing. hit rate 0.75% among 290,000. Protein RecA (Mycobacterium tuberculosis (strain ATCC 25618 / H37Rv)), P9WHJ3; in the data active = inhibition above about 30%
FBA Mtb inh – Mtb FBA enzyme inhibitors, primary screen, biochemical, fluorescence, strain H37Rv. Fructose-bisphosphate aldolase (Mycobacterium tuberculosis (strain ATCC 25618 / H37Rv)), …. purified M. tuberculosis FBA, fluorescence read-out. inhibition, % at 1 µM. hit rate 2.3% among 360,000; in the data active = inhibition above about 27%
Target sequence (P9WQA3 whole entry, looked up): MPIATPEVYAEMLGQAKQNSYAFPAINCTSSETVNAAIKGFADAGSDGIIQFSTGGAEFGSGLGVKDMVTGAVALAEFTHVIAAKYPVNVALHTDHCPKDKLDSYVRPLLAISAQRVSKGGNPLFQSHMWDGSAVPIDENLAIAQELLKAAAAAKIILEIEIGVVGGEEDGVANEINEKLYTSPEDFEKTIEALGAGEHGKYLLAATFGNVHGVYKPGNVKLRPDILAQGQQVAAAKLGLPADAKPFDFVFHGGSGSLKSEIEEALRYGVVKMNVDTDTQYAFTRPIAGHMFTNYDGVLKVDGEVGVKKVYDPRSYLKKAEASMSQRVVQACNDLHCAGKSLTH
CCHF vOTU inh – CCHFV vOTU protease inhibitors, primary screen, biochemical, Pep-AMC substrate, fluorescence; AID 651958, 2012; Crimean-Congo hemorrhagic fever virus L polyprotein viral ovarian tumor (vOTU) protease …; hit rate 0.55% among 370,000; inhibition, % at 11.5 µM
Mtb FBA confirm – M. tuberculosis aldolase blockers, biochemical, fluorescence, strain H37Rv, confirmation; purified M. tuberculosis FBA, fluorescence read-out; hit rate 78% among 5,600; shares compounds with FBA Mtb inh; inhibition, % at 1 µM; AID 651616, 2012; in the data active = inhibition above about 27%
GDH-TPI counter-2 – GDH-TPI coupling enzyme inhibitors, artefact control for M. tuberculosis FBA inhibitor project, biochemical, fluorescence, high throughput; shares compounds with FBA Mtb inh; GDH-TPI coupled enzyme counterscreen; inhibition, % at 1 µM; hit rate 81% among 5,600; in the data active = inhibition above about 10%
Numbers stand for hits; i = inactive; nt = not tested or not shown; + = active, no number. Rule as the data show it, unless noted: active = inhibition above about 30%; inactive = the rest.

SMILES	GDH-TPI counter-1	RecA intein inh	FBA Mtb inh	CCHF vOTU inh	Mtb FBA confirm	GDH-TPI counter-2
Cc1ccc(-c2csc3nc4cc(C(N)=O)ccc4c(=O)n23)cc1	i	i	28.9	i	i	i
COc1ccc(CCNC(=O)c2ccc3c(c2)N(Cc2ccc(F)cc2)CCS3)cc1OC	i	i	72	i	55	33
O=C(O)c1ccccc1Nc1ccnc(Cl)n1	i	i	28	i	+	144
CCOc1c2ccc(C(=O)NCCc3cccs3)cc2nn1CC	i	i	57.9	i	27.8	17.7
COc1ccc(CN2C(=O)C(CC(=O)NCCCCc3ccccc3)CC(C(=O)N3CCCCCC3)=C2C)cc1 (stereo not given)	nt	nt	nt	i	nt	nt
Cc1cc(=O)oc2cc(OCC(=O)OC(C)C(=O)Nc3ccc(S(N)(=O)=O)cc3)ccc12 (stereo not given)	i	nt	33	i	82	66
O=C(O)CCN1C(=O)C2CCCCC2C1=O (stereo not given)	i	i	46	i	+	193
CCCCc1cc(=O)oc2c(C)c(OCc3nn[nH]n3)ccc12	i	i	28	i	59	43
O=S(=O)(Nc1cccc(-c2cn3cccnc3n2)c1)c1ccccc1	i	i	75	i	66	47
Cc1nccc2c1[nH]c1ccccc12	i	i	94.4	i	i	i
CCOC(=O)N1CCN(C(=O)Nc2ccc3nc(C)c(C)nc3c2)CC1	i	i	43.0	i	+	+
C=CCNC(=O)/C(C#N)=C/c1c(N2CCN(c3ccccc3)CC2)nc2c(C)cccn2c1=O	i	i	i	i	nt	nt
N=c1c(S(=O)(=O)c2ccccc2)cc2c(=O)n3ccccc3nc2n1Cc1ccco1	i	i	63.6	i	133.8	96.6
CC(C)c1cc(Cn2c3ccccc3c(=O)n2C(C)Cn2cc(COc3ccccc3)nn2)on1 (stereo not given)	nt	nt	nt	i	nt	nt
COc1ccc(-c2cc(C(=O)NCC3CCCO3)c3cc(C)ccc3n2)cc1 (stereo not given)	i	i	76	i	107	72
N#C/C(=N\Nc1ccc(S(=O)(=O)N2CCCCCC2)cc1)C(N)=S	i	i	i	i	nt	nt
CCOc1c2ccc(C(=O)NCc3ccc(C(F)(F)F)cc3C(F)(F)F)cc2nn1C	i	i	59.8	i	127.5	104.0
CC1CCN(CC(CS(=O)(=O)c2ccc([N+](=O)[O-])cc2)N2CCC(C)CC2)CC1 (stereo not given)	i	i	55.0	i	74.1	59.6
COc1cccc(/C=C2\CC3(OC(=O)c4ccc(Cl)cc4)CCCN2C3)c1 (stereo not given)	nt	nt	nt	i	nt	nt
Cc1ccc(/C=N/NC(=O)Cc2ccc(O)cc2)s1	i	i	i	i	nt	nt
COc1ccc(NC(=O)C(=O)c2cn(CC(=O)N3CCCC3)c3ccccc23)cc1OC	i	i	i	i	nt	nt
CC(Oc1cc2oc(=O)c3c(c2cc1Cl)CCC3)C(=O)NC1CC(C)(C)NC(C)(C)C1 (stereo not given)	i	i	i	i	nt	nt
CCCN1CCCCC(NC(=O)c2c(F)cccc2F)C1=O (stereo not given)	nt	nt	nt	i	nt	nt
O=C(COC(=O)Cn1nnc2ccccc21)NC1CCCC1	i	i	i	i	nt	nt
Cc1cc(OC(C)C(=O)NC2CC(C)(C)NC(C)(C)C2)c2c(C)c(C)c(=O)oc2c1 (stereo not given)	i	nt	70.9	i	+	+
SMILES	GDH-TPI counter-1	RecA intein inh	FBA Mtb inh	CCHF vOTU inh	Mtb FBA confirm	GDH-TPI counter-2
Clc1cccc(CNc2ccn3nc(-c4cccc(OCc5ccccc5)c4)cc3n2)c1	i	nt	i	i	nt	nt
Cc1oc2c(O)c(O)ccc2c(=O)c1-c1cnn(-c2ccccc2)c1	i	i	i	i	nt	nt
CCN(C(=O)c1cc2cc3ccc(C)cc3nc2o1)c1ccc(OC)cc1	i	i	i	i	nt	nt
c1ccc(CCNc2ccnc3cc4ccccc4cc23)cc1	i	i	47.0	i	i	i
CCN(CC)CCN(Cc1cc2cc3c(cc2[nH]c1=O)OCO3)C(=S)NCCOC	i	i	34	i	32	32
O=Cc1ccc(N2N=C(c3ccccc3)CC2c2ccccc2)cc1 (stereo not given)	i	i	86	i	136	89
CCC1(C(=O)OC)CCc2c(cc(OC)c3ccccc23)C1=O (stereo not given)	i	nt	28	nt	111	71
CC1NC(=O)c2ccccc2-n2c1nc1ccc(F)cc1c2=O (stereo not given)	i	nt	i	i	nt	nt
O=C(N/N=C/c1cccnc1)c1ccccc1	i	i	i	i	nt	nt
COc1ccc(-c2ccc(C(=O)NCc3ccccc3)c3occc23)c(C)c1	i	nt	i	i	nt	nt
CCN(CC)c1ccc(-c2nn3c(-c4ccc(C(C)(C)C)cc4)nnc3s2)cc1	nt	nt	nt	i	nt	nt
COC(=O)C1(C)CCc2c(ccc3ccccc23)C1=O (stereo not given)	nt	nt	35	i	56	47
CC(=O)c1cccc(OCC(=O)N(CCC2=CCCCC2)c2c(N)n(Cc3ccccc3)c(=O)[nH]c2=O)c1	i	nt	i	i	nt	nt
CCNC(=O)C1(C)CCN(C(=O)c2cccnc2SC)C1 (stereo not given)	i	nt	i	i	nt	nt
CC(C)c1ccc(/C=N/Nc2cc(N3CCOCC3)nc(N3CCOCC3)n2)cc1	i	nt	i	i	nt	nt
CCc1cc(=O)oc2cc(C)cc(OCC(=O)NCCCn3ccnc3)c12	i	i	60.8	i	+	+
CSc1ccc(/C=C/C(=O)OCC(=O)NC2CC2)cc1	i	nt	46	i	95	68
Cc1coc2c(C)c3oc(=O)c(CCC(=O)NCCCN4CCCC4=O)c(C)c3cc12	i	nt	i	i	nt	nt
COCCN1CCn2c(nc3cc(NC(C)=O)ccc32)C1	i	i	30	i	i	i
O=C(NC(=S)Nc1ccc(CN2CCOCC2)cc1)c1ccc([N+](=O)[O-])cc1	i	i	33	i	i	i
O=C(OCC(=O)N1CCc2ccccc2C1)c1ccc(O)cc1	i	nt	i	i	nt	nt
N#Cc1ccccc1S(=O)(=O)Nc1ccc2c(c1)OCCO2	i	i	i	i	nt	nt
O=S(=O)(NC(CO)Cc1ccccc1)c1cc(Cl)ccc1F (stereo not given)	i	nt	i	i	nt	nt
N#Cc1ccc(-c2ccc(F)cc2)nc1Oc1ccc(Cl)c(Cl)c1	i	i	i	i	nt	nt
COc1ccc(-n2nc3ccc(N)cc3n2)cc1	i	nt	56	i	54	41
Cc1ccc2cc(C#N)c(N3CCCN(C(=O)C4CCCO4)CC3)nc2c1 (stereo not given)	i	i	i	i	nt	nt
COc1ccccc1Cc1c(-c2ccc(OC)c(OC)c2)nc2ccc(C)cn12	nt	nt	45	i	119	94
C=CCOc1cccc(CNc2cccc(C(=O)O)c2)c1	i	i	28	i	i	i
C=CCOc1c(CNc2cccc(C(=O)O)c2)cccc1OCC	i	i	i	i	nt	nt
O=C(COC(=O)COc1ccccc1F)NCCc1ccc(F)cc1	i	nt	i	i	nt	nt
